Out of some 53,000 sequences screened, about 3,700 (7%) were called active. The full list was thinned out, with actives kept by preference. Values without a mark were called inactive.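 How the source made its calls: active means gene knockdowns whose robust z-score for IL-1 alpha signal is at least 2 or at most -2, so actives lie on both sides; inactive means the rest.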

Among the data in PubChem BioAssay AID1508600 (Functional Genomics Laboratory (NCATS/FGL), 2020) are z-score values, retold here.

The nature of this assay: Components of the Cytosolic LPS Sensing Pathway: Gene Identification via Genome-wide siRNA Screen.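 Further: robust z of the log signal after scaling to non-targeting control siRNA wells of the plate.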 As to conditions: RAW264.7 macrophages, IL-1a HTRF, actives lie on both sides, screened at 100 nM (by protocol), cells primed 5 h with Pam3CSK4 first. In outline: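 Mouse macrophage line RAW264.7 is transfected with siRNA (100 nM final), grown 48h, primed with TLR ligand Pam3CSK4 5 h and given intracellular LipidA 24 h. IL-1a in supernatant is read by HTRF and viability by luminescence.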
(In general: Time-resolved FRET reads energy transfer from a long-lived donor to a nearby acceptor.)
For GGGACACUAGAAGUAGGGATT against Pramel4, the z-score is 0.299.

With “GGAUCCAGAAGAGCAUCUCTT against Sap30”, the z-score was -0.33.

As for GGACUGGAAAAUAUCAAACTT against Spata5, the z-score was 2.04 (active).

As for “GGCCUCAGCUCACAACAAATT against Sf3b4”, the z-score was -1.71.

For the sequence “GGUUUUUGAGUUUCUGAUUTT against Vps8”, the z-score is 1.28.

With GCACUACACCUCCAGUUCGTT against Gne, the z-score is 0.164.

For GGCAGAACCCUUUGAUGACTT against Fos, the z-score is -0.0931.

On to GGAUGCAAUCGACAUGGAGTT against Atp5pb, for which the z-score is 2.71 (active).

Take GCCAGAAAAGUACCACCAGTT against Slc35f4: the z-score was -1.15.

On to GCCGGAUUGAGAUCUCUAUTT against 1500015L24Rik, for which the z-score was 0.734.

On to CCACUUUAAAGGCUCUUCUTT against H3c8, for which the z-score is -2.17 (active).

Consider GCAGUUGAGACAAUAUGUCTT against Trim31, for which the z-score was -1.8.

For the sequence UCAUUGAGAAAGGAGAAGATT against Cox17, the z-score is -0.547.

GGACAUAAAAGUGUCUCGATT against Cldn13: the z-score is 0.16.

For the sequence GGGCCUGGAUUACUUACACTT against Srpk1, the z-score was 4.83 (active).

Regarding CCUACAAACCAGAAGAGGUTT against Akr1c19, the z-score is 0.285.

On to GCUAAGAAUAGGAGUUAGATT against Ift57, for which the z-score is 0.419.

In the case of GGAAGAGAAUAGAUCCUAUTT against Zbtb8a, the z-score is -0.388.

GCAAAUGCGACUUUACACATT against Top1: the z-score was 2.56 (active).

On to CCUUAUGAAUCCCGAGUACTT against Bmp6, for which the z-score was -0.0506.

Turning to CCGACAGACUCACAUACUGTT against Trex1, the z-score was -0.942.

CGCUCUAGGAAAACAAUGUTT against Klb: the z-score was -0.614.

As for CGGCAAAAUUAGCUAUUCATT against Exosc4, the z-score was 0.489.

As to GGUCGUCCAGCUGAAGAACTT against Mecr, the z-score was 0.721.

For the sequence GGUUUCAAUAAUCCAGGAATT against Naa16, the z-score is 0.352.

As to GGACAGCAAGAUGAAGAUGTT against Il17ra, the z-score is -1.32.

With GGUCUGUAUCCCACUUUUCTT against Dalrd3, the z-score was -2.15 (active).

With GGUGUGUUUUCAUGUUUUUTT against Rel, the z-score was 0.388.

Regarding GGCAAUGAGAAAGUUACUCTT against Olfr1102, the z-score is 1.65.

For GGGCUCUAACAUCUUAUACTT against Tbc1d31, the z-score was 1.54.

For the sequence GGAAGAGCUUUCUGGAAAUTT against Ndrg2, the z-score was 0.226.

Take GGAUGGAGUUCACAUUUUCTT against Utp11: the z-score is 0.816.

Turning to GCAUAAAUUUCAAGAGCGCTT against Gigyf1, the z-score is -0.243.

As to UGCUGUGGUCACUCCCAUGTT against Olfr457, the z-score was -2.04 (active).

As to GGCUAUCUCGUAUUCUGAUTT against Olfr985, the z-score was -1.62.

Take GCUUGAUUAUUGUGUGUCCTT against Olfr786: the z-score was -1.53.

Turning to GAAGAAGGAAAAAAACCCATT against Sec61b, the z-score was -1.19.

For GGAAAACUUUAGCUACAAATT against Ppp4r4, the z-score is -0.231.

Turning to CGUACCAGAUGAGCUAAGUTT against Zfp513, the z-score is 2.56 (active).

Consider AUCUUUCAGUCACACGACCTT against A730085E03Rik, for which the z-score is -0.942.

CGACAAGAAAACAUACUAGTT against Gins4: the z-score is 2.28 (active).

Take GCAGUAAGUCAGUGCCUCATT against Atxn1: the z-score was 1.51.

GCUUGUGCCAAGCAUUCUUTT against Rdh1: the z-score is 0.861.

For the sequence GGAGGACUGGGAAGAUCAUTT against Aqp5, the z-score is 0.152.

As for GGAGUGUUGGAUGCUACCATT against Ache, the z-score was -1.12.

GCUCUUGACUCACUCAGCATT against Il1bos: the z-score is -2.01 (active).

GGAUGCUGAGCUUUCUGACTT against Fchsd1: the z-score was 0.476.

Regarding GGAGAACUUCAGUGAGUCCTT against Ambp, the z-score was -2.43 (active).

In the case of GGGACAUGGUCAUCACUAGTT against Clvs2, the z-score was -1.71.

With “GGUUUUUGGGAAUUGGCUUTT against Sfxn5”, the z-score was -0.0222.

Take GGUUGAGUUUCAGUGCAUCTT against Klhl28: the z-score is -0.632.

Regarding GGUCUGUGGACUGAACUUATT against Bcl2l11, the z-score was -2.6 (active).

Regarding GGGACAGUAGAAGAUGUAGTT against Got2, the z-score was -0.706.

GUUGACUGUACCCGAUACATT against Mxd3: the z-score is -0.0552.

In the case of CGCAUGCCUGUAAAAUAAATT against 2310057M21Rik, the z-score is -1.37.

As for GGGACAAAAACACAUGUACTT against Kif5c, the z-score was 0.773.

In the case of GGAAAAUCCCUGUGUCCGATT against Spdye4a, the z-score is -1.34.

Regarding GCAAAUGACUUCCAACAAUTT against Uqcrq, the z-score is 3.84 (active).

Consider CCUACCACAUGGAUGAGUATT against Accs, for which the z-score is 0.525.

Take CGAAUUAAUCUCACAGGAGTT against Vps53: the z-score was 0.44.

CCCAGGGUGUCAAUCUAAATT against Cby1: the z-score is -0.381.

For CCAUAUUUUACCCAAAAGCTT against Prune1, the z-score was -1.04.

Take GGAAAAAAUCACAUUGACUTT against H2ac6: the z-score is -0.835.

Turning to GCCACUUCCUGGAUAAGGATT against Ftl2-ps, the z-score was -2.88 (active).

GCCAUUAAUGUACCAGGUUTT against Olfr894: the z-score was -0.202.

As to GCAGUUUUGGGCAAUACCUTT against Olfr358, the z-score is 1.22.

For GCCUAUUGUAGUGUUACAUTT against Cyp2c67, the z-score was -0.887.

With GCAUGUUGUCGACACAUGCTT against Bcl6, the z-score was 2.39 (active).

Regarding CCGUAUGAACGUGUGAUAATT against Rasef, the z-score is 0.142.

Consider GGUUAACCUGAGAAAAAUGTT against Mkrn1, for which the z-score was 0.734.

Turning to CCCUGAAACAAUGAAUACATT against Serpini1, the z-score was 0.325.

Consider GGAAAUUUGUAUCCCGAGUTT against Trp53, for which the z-score is -2.14 (active).

Take GGAUCCAGAACUAAAAAUCTT against Pcdhga2: the z-score is 0.193.

Regarding GCCUUCUGAUUCAUUUUCUTT against Naa38, the z-score is 0.525.

As to GGCAGAGACCACUAAUACCTT against Tmem131l, the z-score was -0.881.

For GAUCUUAUAUGUUGGUGGUTT against Vmn1r29, the z-score was -0.31.

As to GGUCAGCAUUUGCUAUGAATT against Tmsb15l, the z-score was -2.02 (active).

With GGUGGAGAUUGUUUGUAAATT against Lratd1, the z-score is 1.56.

With GGCUCAAAUACAGGAAAUUTT against Tmem45b, the z-score was 0.498.

With GGCCAAUCUCACCUGGACATT against Man2b1, the z-score was -0.421.

For the sequence CCAUAGACUAUUAUCCUUATT against Uhrf1bp1l, the z-score was -0.282.

As to GGACAAAGAAAAAGAUUCCTT against Stxbp6, the z-score was -0.169.

Regarding GCAUUGUCGUGUCUUCUCUTT against Tti1, the z-score is -2.13 (active).

Regarding GGUCUUUGUACAUCAAUGUTT against Zfp677, the z-score was -0.241.

As to GCGGAACCUAUAUAGGAAUTT against Zfp74, the z-score was -0.292.

On to GCAUCUGGUAAAAGGAGCATT against Rpap1, for which the z-score is 0.956.

For the sequence GGAUCUUCUGGAUAGAAUGTT against Prc1, the z-score is 1.16.

Consider CCACUGAUAACUCGAUUUGTT against Nrp1, for which the z-score is -0.228.

Regarding UAGUCAUUGGGAUUCCUUCTT against Olfr112, the z-score is 2.98 (active).

As to GGAGAUAUGGCCAUCACUCTT against Toe1, the z-score is 1.11.

As for GGGCAGAAACAAAAGGUUATT against Tmlhe, the z-score is 0.917.

GGUCUGAAAAUGGAAUACCTT against Vps13a: the z-score is 1.8.

Regarding GCCCUCGGACUGAAAACAATT against Chrm5, the z-score was -0.227.

Take CAAACUGGGUCCCAAUGAATT against Ndufa4: the z-score was 2.7 (active).

Turning to GGCCCUCCCAAAUCAUUUGTT against Slc30a6, the z-score was 0.188.

Take GGGAAAGUCGUUGAAAUUUTT against Stx18: the z-score is 0.941.

Take GCAGUAUGGGACUAUGCUUTT against Cp: the z-score is -0.0969.

Turning to GGAGCUGAAGCAAAGACAGTT against Svbp, the z-score is -0.599.

Consider CCAUUCCAUGUCGAUGUCUTT against Prm2, for which the z-score was -2.08 (active).

With GGGUCAAUCAUGAAUGUUUTT against Pak4, the z-score is -1.02.

Regarding CGUGGUGCCUUUGAAUCUGTT against 9530056K15Rik, the z-score was 1.2.

On to GCCCAACUAAGCAAUAAUATT against Fam216b, for which the z-score is 0.395.

GGACCCUGCUUUUUAAAAATT against Harbi1: the z-score is 0.293.

For the sequence GGGCUAUGUUGUCUCAAAATT against Gsdma2, the z-score is 0.861.

In the case of GGUCGAGGACAAAAAAAAATT against Dner, the z-score is -2.27 (active).

For GGCUCAGCUCAUGAACGACTT against Acvr2b, the z-score was -0.00307.

CCAAGAUUAACCAUAACACTT against Mrpl50: the z-score is 0.017.
